From ChEMBL document CHEMBL4513146, “CO-ADD screening of Karazin Kharkiv National University (Ukraine) compounds” come the findings set out here.

Potency and affinity values are given separately.

For one test, the system named is Klebsiella pneumoniae. Conditions: Concentration 32 ug.mL-1;; ASSAY_TEST Inhibition of Bacterial Growth; detection method Absorption (OD600); MEDIA CAMHB; plate type 384well; NBS; CORNING #3640; time 18 hr.
The test system of the next test is Candida albicans. The settings on record: Concentration 32 ug.mL-1; ASSAY_TEST Inhibition of Fungal Growth; detection method Absorption (OD530).
The subject of the next test is Cryptococcus neoformans. The settings on record: Concentration 32 ug.mL-1; ASSAY_TEST Inhibition of Fungal Growth; detection method Resazurin; Absorption (OD600-OD570); plate type 384well; NBS; CORNING #3640. Background: Alamar Blue is a resazurin reagent that responds to reducing activity.

With `Cc1nnc2ccc(S(=O)(=O)N(Cc3ccccc3F)c3cccc(F)c3)cn12`, the Inhibition was 4.31% in the test with Klebsiella pneumoniae, 10.13% with Candida albicans and -4.32% with Cryptococcus neoformans.

With `CCc1nnc2c(S(=O)(=O)N(Cc3cccc(OC)c3)c3ccc(F)cc3)cccn12`, the results for the Inhibition in the test with Klebsiella pneumoniae, in the test with Candida albicans and in the test with Cryptococcus neoformans were -0.6%, 3.42% and -6.42%, respectively.

For `COc1ccc(NC(=O)c2ccc3nn(CC(=O)Nc4ccc5c(c4)OCCO5)c(=O)n3c2)cc1`, the Inhibition is reported as 2.24% in the test on Klebsiella pneumoniae, 1.62% with Candida albicans and -23.54% in the test with Cryptococcus neoformans.

As for `COc1ccc(C(=O)CSc2nnc3c(=O)n(-c4ccc(F)c(F)c4)ccn23)cc1`, the figures for the Inhibition in the test with Klebsiella pneumoniae, in the test with Candida albicans and in the test on Cryptococcus neoformans were 16.31%, 2.03% and -11.53%, respectively.

`COc1cccc(Sc2nc3ccccc3n3c(=O)n(CC(=O)Nc4ccc(C)cc4)nc23)c1`: the results for the Inhibition with Klebsiella pneumoniae, with Candida albicans and in the test with Cryptococcus neoformans were 9.1%, 4.31% and -30.42%, respectively.

Turning to `CC(C)c1nnc2c(SCC(=O)N3CCN(c4ccc(F)cc4)CC3)nc3ccccc3n12`, the results for the Inhibition in the test with Klebsiella pneumoniae, in the test on Candida albicans and in the test with Cryptococcus neoformans were 12.93%, -0.12% and -22.8%, respectively.

Take `Cc1ccc(-c2cc3c4nnc(CCC(=O)N5CCN(c6ccccn6)CC5)n4ccn3n2)cc1C`: the figures for the Inhibition in the test with Klebsiella pneumoniae, in the test on Candida albicans and in the test on Cryptococcus neoformans were 7.34%, 0.49% and -12.2%, respectively.

`Cc1cc(C)cc(N(Cc2ccccc2)S(=O)(=O)c2cccn3cnnc23)c1`: the results for the Inhibition in the test with Klebsiella pneumoniae, in the test on Candida albicans and in the test on Cryptococcus neoformans were -6.91%, 1.52% and -4.73%, respectively.

Regarding `O=C(CSc1nnc2c(=O)n(-c3ccccc3)ccn12)Nc1ccc(F)cc1`, the Inhibition is reported as 3.51% in the test with Klebsiella pneumoniae, 4.29% in the test on Candida albicans and -7.32% in the test with Cryptococcus neoformans.

With `CC(C)Sc1ccc2nn(CC(=O)Nc3ccccc3F)c(=O)n2n1`, the figures for the Inhibition in the test on Klebsiella pneumoniae, in the test with Candida albicans and in the test on Cryptococcus neoformans were 9.69%, 2.46% and -3.85%, respectively.

On to `CSc1cccc(NC(=O)Cn2nc3ccc(SC(C)(C)C)nn3c2=O)c1`, for which the Inhibition with Klebsiella pneumoniae was 7.55%; in the test with Candida albicans it was 2.25%; in the test on Cryptococcus neoformans, -15.09%.

With `O=C1CCCN1c1ccc(Cn2nc3ccc(-c4ccccc4)nn3c2=O)cc1`, the values for the Inhibition with Klebsiella pneumoniae, with Candida albicans and with Cryptococcus neoformans were 10.51%, -0.02% and -12.26%, respectively.

`Cc1ccc(CNC(=O)Cn2nc3ccc(SCc4ccc(Cl)cc4)nn3c2=O)cc1`: the values for the Inhibition with Klebsiella pneumoniae, in the test on Candida albicans and in the test with Cryptococcus neoformans were 9.12%, 20.24% and -27.26%, respectively.

Regarding `COc1ccccc1N1CCN(C(=O)Cn2nc3c(Sc4cccc(C)c4)nccn3c2=O)CC1`, the Inhibition with Klebsiella pneumoniae is -0.72%; in the test with Candida albicans, 2.52%; in the test with Cryptococcus neoformans it was -34.84%.

On to `O=C(Cn1nc2c(Oc3ccccc3)nccn2c1=O)Nc1ccccc1C(F)(F)F`, for which the Inhibition with Klebsiella pneumoniae was 6.19%; with Candida albicans it was 0.13%; in the test on Cryptococcus neoformans it was -8.9%.

`CCOc1cccc(CNC(=O)CCc2nnc3ccc(-c4ccc(C)cc4)nn23)c1`: the Inhibition in the test with Klebsiella pneumoniae was 8.62%; in the test on Candida albicans, 2%; in the test on Cryptococcus neoformans, -6.55%.

On to `Cc1ccc(NC(=O)c2ccc3nnc(SCC(=O)Nc4ccc(F)cc4)n3c2)cc1`, for which the Inhibition in the test with Klebsiella pneumoniae is listed as 0.72%; in the test on Candida albicans, 4.31%; with Cryptococcus neoformans it was -5.93%.

Take `Cc1[nH]c2ccccc2c1C(=O)CSc1nnc2c(=O)n(-c3ccc(Br)cc3)ccn12`: the figures for the Inhibition in the test with Klebsiella pneumoniae, in the test on Candida albicans and in the test with Cryptococcus neoformans were 4.84%, 1.31% and -12.52%, respectively.

As to `Cc1ccc(-c2cc3c4nnc(SCC(=O)Nc5ccc(C#N)cc5)n4ccn3n2)cc1`, the Inhibition in the test on Klebsiella pneumoniae is given as 4.89%; in the test with Candida albicans it was 0.36%; in the test on Cryptococcus neoformans it was -27.44%.

For `Cc1nnc2c(=O)n(CC(=O)NC3CCCC3)c3ccccc3n12`, the Inhibition is 6.01% in the test with Klebsiella pneumoniae, 0.18% in the test with Candida albicans and -17.78% in the test with Cryptococcus neoformans.

Take `COc1ccc(NC(=O)Cn2nc3c(N4CCCC(C)C4)nccn3c2=O)cc1OC` (centres undefined): the Inhibition in the test with Klebsiella pneumoniae is listed as -1.27%; in the test on Candida albicans it was -0.12%; in the test with Cryptococcus neoformans, -7.35%.

With `Cc1cc2nn(CC(=O)Nc3ccc(F)cc3F)c(=O)n2c(Nc2ccc(C)c(F)c2)n1`, the Inhibition in the test on Klebsiella pneumoniae is on record as 8.43%; with Candida albicans, 24.78%; in the test on Cryptococcus neoformans, -2.94%.

On to `CCc1ccccc1Sc1nccn2c(=O)n(CC(=O)Nc3cc(C)ccc3C)nc12`, for which the values for the Inhibition in the test on Klebsiella pneumoniae, in the test on Candida albicans and with Cryptococcus neoformans were 13.72%, 1.62% and -13.69%, respectively.

On to `COc1cccc(NC(=O)Cn2nc3c(Oc4ccccc4)nccn3c2=O)c1`, for which the Inhibition in the test with Klebsiella pneumoniae is -9.5%; with Candida albicans it was 1.78%; with Cryptococcus neoformans, -2.51%.

Turning to `COc1ccc(NC(=O)Cn2nc3ccc(-c4ccccc4)nn3c2=O)cc1OC`, the Inhibition with Klebsiella pneumoniae was -3.16%; in the test on Candida albicans, 3.57%; with Cryptococcus neoformans, 0.88%.

As to `O=c1c2nn(Cc3ccc([N+](=O)[O-])cc3)c(=O)n2ccn1-c1ccccc1`, the Inhibition with Klebsiella pneumoniae is listed as 13.17%; with Candida albicans, 3.56%; in the test on Cryptococcus neoformans, -7.73%.

In the case of `CCOc1ccc(-n2ccn3c(SC(CC)C(=O)Nc4ccc(C(C)C)cc4)nnc3c2=O)cc1` (centres undefined), the results for the Inhibition in the test on Klebsiella pneumoniae, in the test on Candida albicans and with Cryptococcus neoformans were 9.42%, 6.16% and -12.9%, respectively.

Turning to `O=S(=O)(c1ccc2nncn2c1)N(Cc1cc(F)cc(F)c1)c1ccc(F)cc1`, the Inhibition with Klebsiella pneumoniae was 7.07%; in the test on Candida albicans it was 0.51%; in the test with Cryptococcus neoformans, -5.99%.

Broadly, the Inhibition is the change of the read-out against control, counted positive when it falls.
